Here are results for 40 compounds from PubChem BioAssay (NCATS).

The assay is described as follows: High-throughput drug toxicity screening in the BPDCN cell line Cal-1 (AID 1224825). To be noted: Cal-1 BPDCN cell viability, qHTS; at 45.8 µM (top of the series) unless noted. The text has this: Blastic plasmacytoid dendritic cell neoplasm (BPDCN) is a rare, aggressive and largely incurable hematologic malignancy originating from plasmacytoid dendritic cells (pDCs). Although an initial response to chemotherapy is common, BPDCN prognosis is extremely poor and most patients relapse with drug-resistant disease leading to a median overall survival of ~1 year after diagnosis. To explore novel potential therapeutic strategies in BPDCN, we performed a high-throughput drug toxicity screening in BPDCN cell liens, using of a library of 1,912 small molecules, enriched for compounds that are either approved or in early stages of development for cancer therapy.
A total of 500 exponentially growing Cal-1 cells were seeded per well in 5 uL of media (RPMI + Glutamine, without phenol red plus10% FBS and 1X Pen/Strep) into 1536-well solid white high base tissue culture treated Greiner One Bio Plates (789173-F), using a multidrop combi dispenser and a small sterile cassette. Compounds and controls totaling 23nL per well (negative control DMSO and positive control 9.2 uM Bortezomib-final) were immediately added to the plates using a 1536 head pin tool from Kalypsys. The plates were then covered with stainless steel gasket lids from Kalypsys and incubated for 48 hours at 37C under 95% relative humidity with 5% CO2. After 48 hours, the plates were removed and allowed to reach room temperature before 3 uL of Cell Titer Glo reagent (Promega) were added using an Aurora Flying Reagent Dispenser Bioraptor. The plates were then spun at 1000 rpms to remove bubbles and incubated for 15 minutes at room temperature before reading on a ViewLux using a luminescent filter with a 10 second exposure. The relative luciferase units were used to calculated percent activity using DMSO as 100% and Bortezomib as 0%.
(In general: qHTS replaces the single test concentration by a dilution series.)
`N#CC(=C1Nc2ccccc2S1)c1ccnc(OCc2ccc(CN3CCOCC3)cc2)n1`: the viability (% of control) is 2.57%. With `C[C@@H](O[C@H]1OCCN(Cc2n[nH]c(=O)[nH]2)[C@@H]1c1ccc(F)cc1)c1cc(C(F)(F)F)cc(C(F)(F)F)c1`, the viability (% of control) worked out at 16.1%. Consider `CC(C)C[C@@H](C(=O)N[C@H](C(=O)OC1CCCC1)c1ccccc1)[C@H](O)C(=O)NO`, for which the viability (% of control) was 8.67%. As for `CCOC(=O)[C@@H](N)CCC(=O)N[C@@H](CSCc1ccccc1)C(=O)N[C@@H](C(=O)OCC)c1ccccc1`, the figure is 90.7%; as for `CCCCc1ccc(NS(=O)(=O)c2ccc(C)c(C(=O)N3CCN(c4cccc(C)c4C)CC3)c2)cc1`, 99.3%. As to `CC[C@]1(O)C[C@H]2CN(CCC3=c4ccccc4=N[C]3[C@@](C(=O)OC)(c3cc4c(cc3OC)N(C)[C@H]3[C@@](O)(C(N)=O)[C@H](O)[C@]5(CC)C=CCN6CC[C@]43[C@@H]65)C2)C1`, the viability (% of control) is 14.9%.

Take `Cc1ccccc1C(C(=O)NC1CCCCC1)N(C(=O)CNc1ccc(C#N)cc1)c1cccc(F)c1` (stereo not given): the viability (% of control) is 128%. As for `O=C(CO)N1CCC(c2[nH]nc(-c3ccc(Cl)cc3)c2-c2ccncn2)CC1`, the viability (% of control) came to 97.4%. The same measure for `CC1=C(CC(=O)O)c2cc(F)ccc2C1=Cc1ccc(S(C)=O)cc1` (stereo not given): 7.86%; for `Cc1ccc(C(=O)N(CCCN)[C@@H](c2oc3cc(Cl)ccc3c(=O)c2Cc2ccccc2)C(C)C)cc1`: 3.72%.

In the case of `COc1cc2c(cc1Cc1cccc(Cl)c1F)c(=O)c(C(=O)O)cn2[C@H](CO)C(C)C`, the viability (% of control) came to 11%.

`COc1ccc(Cn2ccc3ccc(C(=O)NO)cc32)cc1`: the viability (% of control) was found to be 19.7%. In the case of `Cc1csc(-c2nnc(Nc3ccc(Oc4ncccc4-c4ccnc(N)n4)cc3)c3ccccc23)c1`, the viability (% of control) amounted to 13.3%. As for `CC[C@H]1OC(=O)[C@H](C)[C@@H](O[C@H]2C[C@@](C)(OC)[C@@H](O)[C@H](C)O2)[C@H](C)[C@@H](O[C@@H]2O[C@H](C)C[C@H](N(C)C)[C@H]2O)[C@](C)(O)C[C@H](C)C(=NOCOCCOC)[C@H](C)[C@@H](O)[C@]1(C)O`, the figure is 113%; as for `Cc1nc(NC(=O)N2CCC[C@@H]2C(N)=O)sc1-c1csc(C(C)(C)C)n1`, 55.1%. Consider `CC[C@H](C)n1cc(C)c2c(C(=O)NCc3c(C)cc(C)[nH]c3=O)cc(-c3ccc(N4CCNCC4)nc3)cc21`, for which the viability (% of control) came to 39.5%. As for `O=c1[nH]c(=O)n([C@H]2C[C@@H](O)[C@@H](CO)O2)cc1I`, the figure is 87.5%; as for `O[C@@H](COc1cccc2ncccc12)CN1CCN(C2c3ccccc3[C@@H]3[C@H](c4ccccc42)C3(F)F)CC1` (stereo not given in full), 6.33%.

Take `CCC(=O)NCC[C@@H]1CCc2ccc3c(c21)CCO3`: the viability (% of control) was found to be 117%.

As for `CN(C)CCOc1ccc(C(=C(CCCl)c2ccccc2)c2ccccc2)cc1`, the viability (% of control) came to 111%. The same measure for `CCN1C[C@H](C)n2c(c(O)c3c(=O)n(Cc4ccc(F)c(Cl)c4)nc(C(=O)NC)c32)C1=O`: 113%; for `O=C(O)CCC=CCC[C@@H]1[C@H](N2CCCCC2)[C@@H](O)C[C@@H]1OCc1ccc(-c2ccccc2)cc1`: 63%. As for `CCOC(=O)c1c(CSc2ccccc2)n(C)c2cc(Br)c(O)c(CN(C)C)c12`, the figure is 52.2%; as for `O=C(Nc1ncc(SCCN2CCCC2)s1)[C@]1(c2ccc(S(=O)(=O)C3CC3)cc2)C[C@@H]1C1CCCCC1`, 92.3%.

In the case of `CN(C)CCN(C)C(=O)c1ccc(NC(=O)Nc2ccc(-c3nc(N4CCOCC4)c4ccn(CC(F)(F)F)c4n3)cc2)cc1`, the viability (% of control) turned out to be 3.29%.

On to `COc1ccc(CCC(=O)Nc2nc3ccc(Cl)cc3s2)cc1OC`, for which the viability (% of control) was 98.2%. In the case of `C=C1[C@H](n2cnc3c(=O)[nH]c(N)nc32)C[C@H](O)[C@H]1CO`, the viability (% of control) amounted to 8.7%. As for `Cc1c(C(=O)Nc2ccc(N3C[C@@H](C)O[C@@H](C)C3)nc2)cccc1-c1ccc(OC(F)(F)F)cc1`, the figure is 53.5%. As for `CCc1cc(-c2n[nH]c(C)c2-c2ccc3c(c2)OCCO3)c(O)cc1O`, the viability (% of control) came out at 9.12%. As for `Cc1cccc2c1CC[C@H](CN1CCC(c3c(Cl)cccc3Cl)CC1)C[C@@H]2O`, the figure is 43.1%; as for `O=S(=O)(O)c1ccc2cc(N=Nc3cc(S(=O)(=O)O)c4cccnc4c3O)ccc2c1`, 89.1%. As to `NCC1CCC(C(=O)O)CC1` (stereo not given), the viability (% of control) worked out at 115%.

In the case of `C[C@H](CCC(=O)O)[C@H]1CC[C@H]2[C@H]3[C@@H](CC[C@]12C)[C@@]1(C)CC[C@@H](O)C[C@H]1C[C@@H]3O`, the viability (% of control) came out at 35.2%. As for `Cc1ccc(S(=O)(=O)Nc2nc3ccccc3nc2Nc2ccc3nsnc3c2)cc1`, the figure is 14.1% [at 23.2 µM]; as for `O=C1CN2Cc3c(ccc(Cl)c3Cl)N=C2N1`, 96.9%. Turning to `NS(=O)(=O)c1ccc(Nc2nc(OCC3CCCCC3)c3[nH]cnc3n2)cc1`, the viability (% of control) turned out to be 9.86%. As for `O=c1[nH]nc(OCCCc2ccc(Cl)cc2)c(NCc2cccnc2)c1Br`, the figure is 8.48%; as for `CC(C)C[C@@H](N)[C@H](O)C(=O)N[C@H](C(=O)N[C@H](C(=O)N[C@@H](CC(=O)O)C(=O)O)C(C)C)C(C)C`, 104%; as for `O=C(Nc1ccc(OC(F)(F)F)cc1)c1sccc1NCc1ccnc2ccccc12`, 11.5%. For `CC(=O)NCCC(=O)N[C@@H](CCC(N)=O)C(=O)N[C@@H](CO)C(=O)N[C@@H](CCC(N)=O)C(=O)N[C@@H](CCC(N)=O)C(=O)N[C@H](C(=O)N[C@@H](Cc1ccccc1)C(=O)N[C@]1(C)CCCCCCC=CCCC[C@@](C)(C(=O)N[C@@H](CCC(N)=O)C(=O)N[C@@H](CC(N)=O)C(N)=O)NC(=O)[C@H](CC(C)C)NC(=O)[C@H](CC(C)C)NC(=O)[C@@H](CCCNC(=N)N)NC(=O)[C@H](Cc2c[nH]c3ccccc23)NC(=O)[C@H](CC(C)C)NC(=O)[C@H](CC(N)=O)NC1=O)[C@H](C)O`, the viability (% of control) amounted to 78.7%.
